Measured values published in PubChem BioAssay (NCI).
The panel holds about 83,000 compounds, 20% with a hit somewhere; the sample as a whole holds those more often.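 Treatment: one concentration, 48 hours, 96-well format. Scoring: percent growth, with anything below 10 considered active.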 Unmarked numbers belong to inactive results. Activity calls are given as the source filed them.

test system: PC-3 prostate; test: NCI-60 one-dose screen, 48 h (100 = growth as untreated, 0 = no growth, -100 = all killed); settings: 10 µM unless noted

| SMILES | growth |
| --- | --- |
| CCCCC1COc2cccc3c(SCC(=O)N(C)c4cccc(Cl)c4)cc[n+]1c23 (stereo unspecified) | 106% |
| COc1ccc(-c2c(N)n[nH]c2-c2ccccc2O)cc1OC | 82.7% |
| CCOC(=O)c1sc(-c2ccc(OS(=O)(=O)c3ccc(C(C)(C)C)cc3)c(C=O)c2)nc1C | 16.2% |
| Cc1nc(Nc2ccc(NC(=S)Nc3ccccc3)cc2)nc2nc(Nc3ccc(S(=O)(=O)O)cc3)[nH]c(=O)c12 | 99.5% |
| COc1ccc(/C=C2\COc3ccc(O)cc3C2=O)c(OC)c1 | 57.2% |
| COc1ccc(/C(C)=C(\c2ccc(Cl)cc2)c2ccc(OCCCN(C)C)cc2)cc1F | 59.2% |
| Cc1nc(Nc2ccc(NC(=S)Nc3ccccc3)cc2)c2ccccc2n1 | 99.2% |
| C=C1C(=O)O[C@H]2[C@H]1CC/C(COC(=O)/C=C\C(=O)NCc1ccc(Cn3c(=O)sn(-c4ccc(OC)cc4)c3=O)cc1)=C\CC[C@@]1(C)O[C@@H]21 | -58% (active) |
| CN(C)CCn1cc(-c2ccc3c(Nc4ccc(CC(=O)Nc5cccc(F)c5)cc4)ncnc3c2)cn1 | -25.2% [30 µM] (active) |
| COc1cc(/C=C/c2nc(Nc3ccc(S(=O)(=O)Nc4cc(C)on4)cc3)c3ccccc3n2)ccc1O | 80.4% |
| COc1ccc(/C(C)=C(\c2ccc(Cl)cc2)c2ccc(OCCN3CCCC3)cc2)cc1F | 30% |
| Cc1nc(Nc2ccc(S(=O)(=O)Nc3cc(C)on3)cc2)c2ccccc2n1 | 96.9% |
| COc1ccc(OC)c(/C=C2\COc3ccc(O)cc3C2=O)c1 | 95.2% |
| CCN(CC)CCOc1ccc(/C(=C(\C)c2ccc(F)c(OC)c2)c2ccc(Cl)cc2)cc1 | 14.8% |
| O[C@H]1CO[C@H]2[C@@H]1OC[C@@H]2Oc1ccc(Nc2ccnc(Nc3ccc(O[C@H]4CO[C@H]5[C@@H]4OC[C@@H]5O)c(Cl)c3)n2)cc1Cl | 15.7% |
| CC(=O)Nc1ccc(-c2cc3c(NCc4ccc(F)cc4)ncnc3s2)cc1 | 81% |

| SMILES | growth |
| --- | --- |
| C/C(Cc1ccc(Cl)cc1)=C(/c1ccc(Cl)cc1)c1ccc(OCCN(C)C)cc1 | 58.1% |
| C=C1C(=O)O[C@H]2[C@H]1CC/C(COC(=O)/C=C\C(=O)NCc1ccc(Cn3c(=O)sn(CCCC)c3=O)cc1)=C\CC[C@@]1(C)O[C@@H]21 | -59.7% (active) |
| Cc1nc(Nc2cccc(NC(=O)Nc3ccc(Cl)cc3)c2)c2ccccc2n1 | 77.9% |
| COc1ccc(/C=C2\COc3ccc(O)c(O)c3C2=O)c(OC)c1 | 49.6% |
| CCN(CC)CCOc1ccc(/C(=C(\C)c2ccc(OC)c(F)c2)c2ccc(Cl)cc2)cc1 | 64.8% |
| C=C1C(=O)O[C@H]2[C@H]1CC/C(COC(=O)/C=C\C(=O)NCc1ccc(Cn3c(=O)sn(-c4ccc(C#N)cc4)c3=O)cc1)=C\CC[C@@]1(C)O[C@@H]21 | -62.4% (active) |
| CN(C)CCN1C(=O)c2cccc3c(-c4ccc(-c5nc6c7ccccc7c7ccccc7c6[nH]5)cc4)ccc(c23)C1=O | 87.9% |
| c1ccc([P+](CCCc2n(Cc3ccc4ccccc4c3)c3ccccc3[n+]2Cc2ccc3ccccc3c2)(c2ccccc2)c2ccccc2)cc1 | 67.5% |
| CCCCS(=O)(=O)Oc1ccc(-c2nc(C)c(C(=O)OCC)s2)cc1C=O | 53.9% |
| CCCCN(Cc1ccc(C(=O)NO)cc1)C(=O)Nc1ccc(OCCCCCCCCCn2cc(CCCCC(=O)N[C@H](C(=O)N3C[C@H](O)C[C@H]3C(=O)NCc3ccc(-c4scnc4C)cc3)C(C)(C)C)nn2)cc1 | 27.8% |
| COc1ccc(/C(C)=C(\c2ccc(Cl)cc2)c2ccc(OCCN3CCCCCC3)cc2)cc1F | 41% |
| C=C1C(=O)O[C@H]2[C@H]1CC/C(COC(=O)/C=C\C(=O)NCc1ccc(Cn3c(=O)sn(-c4ccc(Cl)cc4)c3=O)cc1)=C\CC[C@@]1(C)O[C@@H]21 | -64.1% (active) |
| O[C@H]1CO[C@H]2[C@@H]1OC[C@@H]2Oc1ccc(Nc2nc(Nc3ccc(F)c(Cl)c3)ncc2F)cc1Cl | 102% |
| O=C(CCc1nc(-c2cccc(Cl)c2)no1)Nc1ccccn1 | 97.4% |
| COc1ccc(Cn2cnc3cc(C(=O)Nc4cccc5ccccc45)ccc32)c(OC)c1 | 17.4% [30 µM] |
